About 2,100 (3.2%) of roughly 65,000 compounds showed an effect of 50% or more. The median lay at about -52%. Only a selection was taken, and strong results are over-represented in it overall.

This assay has as its system Plasmodium falciparum. The assay is described as follows: Screen against P. falciparum Asexual Blood Stage (ABS), at 5uM. It counts as functional, Dd2. The settings on record: tested at 5 uM.
Turning to `CNC1CCN(C2CCN(c3ccc(-c4ccco4)cc3)CC2)CC1`, the INHIBITION came out at 86.4%.

`Cc1noc(C)c1CN1CCCC2(CCN(C(=O)C3CC3)C2)C1` (stereo unspecified): the INHIBITION is recorded as 12.9%.

As for `COc1cccc(CC(C)NC(=O)NCc2ccn(C)c2)c1` (stereo unspecified), the INHIBITION is recorded as -91.8%.

With `c1cnnc(N2CCCC2CNCc2nc(-c3cccs3)no2)c1` (stereo unspecified), the INHIBITION is on record as 72.2%.

With `Cn1cc(CN2CC[C@H]3[C@H]2CC(=O)N3Cc2ccncc2)cn1`, the INHIBITION is recorded as -2.65%.

As for `CC(NC1CCCC1)c1ccccc1-n1cccn1` (stereo unspecified), the INHIBITION worked out at 81%.

For `Cc1nc(C2(NCc3cccc(F)c3F)CCCCC2)no1`, the INHIBITION is listed as -42.2%.

As to `COc1cccc(CN(C)Cc2[nH]c3ccccc3c2C)c1O`, the INHIBITION is listed as 88.7%.

Consider `Cc1ccccc1-n1cc(C2=CCN(CCN3CCOCC3)CC2)cn1`, for which the INHIBITION is recorded as -4.21%.

In the case of `CCC[C@H]1CN(S(=O)(=O)c2c(C)noc2C)C[C@@H]1N`, the INHIBITION was 82.5%.

For the compound `c1ccc(CO[C@@H]2CN(Cc3cccnc3)[C@@H]3COC[C@@H]32)nc1`, the INHIBITION was -165%.

As to `CN(Cc1nc(C2CC2)no1)C(=O)CN1CC(c2ccccc2)CC1=O` (stereo unspecified), the INHIBITION was -52.4%.

As to `Cc1ccc(C2(CN3CCN(Cc4cnc(C)n4C)CC3)CC2)cc1`, the INHIBITION is recorded as 95.4%.

For the compound `COc1ccc2c(c1)C1(CCNCC1)CC2NC1CC1` (stereo unspecified), the INHIBITION is on record as 0.674%.

Consider `NC1CCCCN(Cc2cc(-c3ccccc3OC(F)(F)F)no2)C1` (stereo unspecified), for which the INHIBITION is 71.1%.

Regarding `CCCN1CCN(C(=O)c2cncnc2C)[C@H]2CS(=O)(=O)C[C@H]21`, the INHIBITION was -87.7%.

`Cc1cccc(C)c1NC(=O)CNC(C)Cc1ccsc1` (stereo unspecified): the INHIBITION is reported as 29.6%.

As for `COc1ccccc1-c1ncc(CN2CCCC[C@H](N(C)C)C2)s1`, the INHIBITION is reported as 70.3%.

On to `COc1c(CNCCc2c[nH]c3cc(F)ccc23)c(C)nn1C`, for which the INHIBITION came out at 50%.

Consider `O=C1N(CCCc2ccccc2)CCCC1(O)CNCC1CCCCC1` (stereo unspecified), for which the INHIBITION is listed as 72.4%.

In the case of `CCOCC(O)CN1CCN(C(=O)Cc2cccc(C)c2)CC1` (stereo unspecified), the INHIBITION turned out to be 59.6%.

For the compound `c1cc(CN2CC[C@@H]3CN(c4cncnc4)C[C@@H]3C2)ccn1`, the INHIBITION turned out to be -49.4%.

For the compound `Cc1cccc(CN2CCN3C[C@H](Oc4cccnc4)C[C@H]3C2)n1`, the INHIBITION is on record as -91.1%.

In the case of `CC/C=C(/C)C(=O)NS(=O)(=O)c1ccc(C#N)c(C(F)(F)F)c1`, the INHIBITION is reported as -159%.

Consider `NCC(=O)N1CCCC1c1ccc(C(=O)NCc2ccoc2)s1` (stereo unspecified), for which the INHIBITION was 92.6%.

As for `CN(C)[C@@H]1CCN(c2ncccn2)[C@H]1Cc1ccccc1`, the INHIBITION is 78.1%.

For `CC(c1cn2ccsc2n1)n1cc2[nH]cccc-2c1=O` (stereo unspecified), the INHIBITION was -134%.

As to `c1ccc(CCN2C[C@@H]3OCCN(c4ncccn4)[C@@H]3C2)cc1`, the INHIBITION is given as -64.6%.

With `Cc1cccc(CN2CCN3C(=O)NC[C@H]3C2)n1`, the INHIBITION amounted to -4.56%.

In the case of `O=C(C1CC=CC1)N1CCC2(CC1)CNCCO2`, the INHIBITION was -57.4%.

Take `Cc1cc(C[C@@H]2CCC[C@H]2NCc2cc(C)c(O)c(C)c2)on1`: the INHIBITION was 79.9%.

Regarding `CCC1CNCc2cc3c(OC)ccc(OC)c3nc2O1` (stereo unspecified), the INHIBITION is on record as -11%.

Take `CCc1ncc(CN2C[C@@H]3CC[C@H]2CN(C(=O)C2CCC2)C3)cn1`: the INHIBITION is given as -85.5%.

As to `Cc1nc(CN2CCOCC3(CCN(c4ccccn4)C3)C2)cs1` (stereo unspecified), the INHIBITION was 0.814%.

`Cc1nn(C)cc1C1=NS(=O)(=O)N(C)C(C(=O)Nc2ccc(Cl)cc2)=C1`: the INHIBITION came to 83.4%.

Consider `CN(C)CCN(Cc1cccnc1)C(=O)c1ccn(-c2ccccc2)n1`, for which the INHIBITION is listed as 87.4%.

Turning to `COc1cccc(C2=CCN(CCN3CCOC3=O)CC2)c1`, the INHIBITION came out at -8.54%.

As for `O=c1cc(CN2CC[C@@H]3CC[C@H](C2)N3)c2cccc3c2n1CCC3`, the INHIBITION came to -41.1%.

Consider `CC(Cc1c(F)cccc1F)NC(=O)NCc1ncnn1C` (stereo unspecified), for which the INHIBITION was found to be -43.1%.

`CC1(C)CC(N(Cc2ccccc2)Cc2ncc[nH]2)CC(C)(C)N1`: the INHIBITION is on record as 70.3%.

`N#CC1(c2ccccc2)CCN(C(=O)CN2C(=O)CCNC2=O)CC1`: the INHIBITION is recorded as -90.6%.

For `CCNC(=O)[C@@H]1CN(Cc2ccccc2)C[C@H]1C(=O)c1ccc(F)cc1`, the INHIBITION is -30.5%.

Regarding `CO[C@H]1CCN(C2CCC2)[C@@H]2CN(Cc3ccncc3)C[C@H]12`, the INHIBITION came to -41.2%.

On to `FC(F)(F)c1ccc2nc([C@H]3CCN(C4CCCCC4)C3)[nH]c2c1`, for which the INHIBITION is listed as 83.6%.

Consider `CC(O)CN1CCC(CNCc2cccc(OC(F)(F)F)c2)CC1` (stereo unspecified), for which the INHIBITION was 80.1%.

Regarding `Cc1n[nH]c2c1C(c1cccnc1)SCC(=O)N2` (stereo unspecified), the INHIBITION is on record as -32.5%.

As to `CN(C)C(=O)CN1CC[C@H]2[C@H]1CCN2c1ncccn1`, the INHIBITION is reported as -109%.

Turning to `COC(=O)NCC1CCC2(CCNCC2)O1` (stereo unspecified), the INHIBITION is on record as -44.6%.

For `c1cc(CN2CCN(Cc3ccon3)C3(CCCCC3)C2)no1`, the INHIBITION is recorded as -126%.

For the compound `c1cnc(N2CC3(CCN(Cc4ccncc4)C3)C2)nc1`, the INHIBITION is listed as -104%.

For the compound `CNc1cc(C)nc(NC2CCCN(C3Cc4ccccc4C3)C2)n1` (stereo unspecified), the INHIBITION amounted to 92.8%.

On to `CNCC[C@H]1CC(C)(C)Oc2ccc(OCC3CC3)cc21`, for which the INHIBITION is recorded as 76.1%.

Turning to `CC(C)NC(=O)c1ccc2c(c1)C1(CCN(C)CC1)C(=O)N2`, the INHIBITION is reported as -37.9%.

Regarding `Cc1nocc1C(=O)N1CCOC2(COCCN(CC3CC3)C2)C1` (stereo unspecified), the INHIBITION is -103%.

For `Cc1n[nH]c2c1C(c1ccc(O)c(Cl)c1)SCC(=O)N2` (stereo unspecified), the INHIBITION is recorded as -65.6%.

`Cc1cc(N(C)CCOc2ccccc2F)nc(N)n1`: the INHIBITION is 85.3%.

Take `Cn1cc(CN2C[C@@H]3OCCN(c4ncccn4)[C@@H]3C2)cn1`: the INHIBITION is recorded as -106%.

In the case of `c1cnc(N2CCC3(CCCN(CC4CC4)C3)CC2)nc1`, the INHIBITION worked out at 41.7%.

As to `O=C(Cc1ccc(CO)cc1)N1CCN(CC2CC2)[C@@H]2CS(=O)(=O)C[C@@H]21`, the INHIBITION is -55.1%.

For the compound `Cc1ccc2nc(C)cc(C(=O)N[C@H]3COC[C@@H]3N3CCOCC3)c2c1`, the INHIBITION was -169%.

As to `Cn1cncc1CN1C[C@@H]2OCCN(c3ncccn3)[C@@H]2C1`, the INHIBITION is on record as -99.1%.

On to `Cc1cc(C)c(CNCC(O)c2ccc(F)c(F)c2)c(C)c1` (stereo unspecified), for which the INHIBITION is on record as 93%.

In the case of `CCN(C)C[C@@H]1CN(S(=O)(=O)c2cccc(Cl)c2)C[C@@H]1CO`, the INHIBITION is reported as 75.3%.

`CCCN1C[C@@H]2CC[C@H]1CN(C(=O)Cc1c(C)[nH]c(CC)nc1=O)C2`: the INHIBITION was found to be -19.6%.

As for `Cc1nc(C(=O)N[C@H]2COC[C@@H]2N2CCCCC2)cs1`, the INHIBITION was -260%.

As for `CC(C)N(Cc1ccccn1)Cc1nc2c(cnn2C)c(=O)[nH]1`, the INHIBITION is recorded as 74.2%.

Source of the values: ChEMBL document CHEMBL4513216, “Probing the Open Global Health Chemical Diversity Library for Multistage-Active Starting Points for Next-Generation Antimalarials” (ACS Infect Dis, 2020).
